Screening results: PubChem BioAssay, several laboratories
This is a sample that favours compounds with a hit; in the whole collection about 4.7% have one here.
HSF1 inhib: HSF1 inhibition; NIH3T3-HGL HSE-luciferase, MG132-induced, luminescence 8 h; hits give low values; activity change, negative = inhibition, % at 7.5 µM (by protocol); 300,000 tested, 0.77% active; AID 2098;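 active = more than half of replicate wells show activity change below -50%, luminescence cut by over half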;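 note: luciferase reports HSF-1 transcriptional activity via heat shock element; 0% = median of DMSO wells and -100% = zero luminescence signal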
TWEAK-Fn14 inh: inhibitors of TWEAK-Fn14 interaction signaling. 360,000 tested, 2% active. TWEAK-stimulated Fn14 reporter cells, luciferase luminescence, 8 h. inhibition, % at 10 µM. AID 1159606; in the data active = inhibition above about 50%
LMP1 NFkB inh: inhibitors of Epstein-Barr LMP1-induced NF-kappaB reporter; LMP1-induced NF-kappaB luciferase reporter cells, luminescence; inhibition, % at 12.5 µM; 350,000 tested, 0.69% active; AID 504558; in the data active = inhibition above about 41%;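 note: 0% = neutral control wells and 100% = reference inhibitor control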
TROY NFkB inh: TROY signaling inhibition; Q293 LMP1-TROYcd NF-kB luciferase reporter, 4 h; inhibition, % at 10 µM; 360,000 tested, 0.98% active;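 active = compounds whose plate-normalised and pattern-corrected inhibition of the luciferase reporter signal at the single screening dose is 50% or more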
HSP90 refold inh: HSP90 refolding inhibition in rabbit reticulocyte lysate. luciferase refolding luminescence, 3 h. inhibition, % at 5.6 µM. 290,000 tested, 0.91% active. AID 1789;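 active = inhibition above the screen-wide mean plus 3 SD, computed separately per campaign, cut at about 16% in these data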;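 note: 0% = DMSO wells and 100% = 60 µM geldanamycin wells; inhibitors lower the luminescence because luciferase stays unfolded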
HSF1 activator: increases HSF-1 driven luciferase reporter signal; NIH3T3-HGL HSF-1 luciferase reporter, MG132, 8 h; 100% = twice DMSO control signal; activation, % at 9 µM; 300,000 tested, 1.7% active;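 active = mean replicate activation of at least 50% with a set share of replicates each reaching 50%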;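 note: 0% = median of the neutral control wells and 100% = twice that signal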
Active calls of the source: *; ? = inconclusive; / = not tested or not shown; ! = repeats disagree.

SMILES	HSF1 inhib	TWEAK-Fn14 inh	LMP1 NFkB inh	TROY NFkB inh	HSP90 refold inh	HSF1 activator
C/C(=N\Nc1ccc([N+](=O)[O-])cc1)c1ccc(C#N)cc1	-2.8	-61.4	-5.7	-11.6	-0.5	-2.6
Cc1cc(-c2csc(Nc3ccccn3)n2)ccc1F	31.4	50.8*	-78.5	-10.0	4.8	79.8*
CCCC(C)(C)C(=O)N1CCC1(C)C(=O)NS(=O)(=O)c1ccc(Cl)cc1 (stereo not given)	/	-4.5	/	-11.9	/	/
N#Cc1cc(-c2ccccc2)nc(Oc2ccc(Cl)cc2)n1	27.2	50.1*	18.6	5.1	1.5	30.7
O=C(OCc1cn([C@H]2CN(C(=O)C3CCCCC3)[C@@H](c3ccccc3)C[C@@H]2O)nn1)c1ccccc1	/	-2.2	-0.7	-0.7	/	/
C=C1C(=O)OC2C=C(CO)C3OC3C3OC3(C)CC(OC(=O)/C(=C/C)COC(C)=O)C12 (stereo not given)	/	83.1*	70.2*	2.9	/	/
COC(=O)c1ccc2nc(-c3ccco3)c(Cc3cccc(F)c3)n2c1	/	2.7	/	-0.2	/	/
Cc1nc(N2CCN(C)CC2)c2sc(=S)n(-c3ccccc3)c2n1	7.4	-5.5	3.0	-35.6	-0.8	13.2
Nc1cccc(CN2CCCC2)c1	-26.1	-3.4	13.1	15.6	3.2	-41.3
COc1cc(/C=C2\C(=O)N(c3ccccc3)N=C2C)ccc1Oc1ccc([N+](=O)[O-])cc1[N+](=O)[O-]	/	13.6	1.7	17.1	3.5	/
COc1ccc(CCNC2=CC(=O)CCC2)cc1OC	/	6.2	/	-0.9	/	/
COC(=O)c1c(C)oc2ccc(N(C(=O)Oc3ccccc3)S(=O)(=O)c3ccc(Cl)c([N+](=O)[O-])c3)cc12	60.0	13.2	-93.8	33.6	-5.8	72.0*
CCCCNC(=O)C1(C)CCN1C(=O)c1cccc2c1OCCO2 (stereo not given)	/	-18.0	/	-10.5	/	/
CC(C)CCn1c(N)c(S(=O)(=O)c2cccs2)c2nc3ccccc3nc21	54.1	90.2*	-19.4	86.3*	3.4	104.5*
COC(=O)C(NC(=O)CNS(=O)(=O)c1ccc(Br)cc1)c1ccccc1 (stereo not given)	18.9	14.3	-5.9	12.4	3.8	54.4*
CCNc1oc(-c2cccc3ccccc23)nc1C#N	26.2	-41.9	-3.0	-59.0	-2.6	43.8
O=C1NC(=S)NC1=Cc1ccc2c(c1)CCC2	-20.8	-6.6	93.1*	-41.0	/	-20.8
CC(C)NC(=O)N(C)C[C@H]1OCCCC[C@@H](C)Oc2ccc(N(C)C)cc2C(=O)N([C@H](C)CO)C[C@@H]1C	/	35.2	/	3.0	/	/
CC(=O)N1c2ccc(S(=O)(=O)NCC3CCC(C(=O)Nc4cccc(C)n4)CC3)cc2CC1C (stereo not given)	-0.6	58.8*	22.0	22.1	-2.6	-3.4
CC1(C(=O)NS(=O)(=O)C2CC2)CCCN(C(=O)C2(c3ccc(Cl)cc3)CCCC2)C1 (stereo not given)	/	14.8	/	-1.2	/	/
Cc1ccc(S(=O)(=O)N2CCCCC2)cc1NC(=O)c1ccc2c(c1)OCO2	25.6	1.7	1.1	-1.5	-2.5	68.6*
Cc1cc(C)c(S(=O)(=O)/N=C2\C=C(NS(=O)(=O)c3ccccc3)C(=O)c3ccccc32)c(C)c1	11.4	-1.2	-0.1	17.7	-4.7	29.6
N=C(N)c1ccc(O)cc1	-8.0	4.2	5.9	7.8	-3.1	-10.2
C(=N\C(/N=C/c1ccco1)c1ccco1)/c1ccco1	53.7	2.6	1.5	-9.3	4.0	80.6*
O=C(Nc1ccc2nccnc2c1)Nc1ccccc1Cl	7.8	-11.8	-10.6	-29.9	6.3	25.1
CCOC(=O)c1cnc(SCc2ccc(C)cc2)nc1N	31.6	-14.8	-31.6	-46.9	-1.1	?
CC(=O)N1c2ccc(C)cc2C(c2ccccc2)CC1C (stereo not given)	33.8	6.6	17.6	-13.6	-3.0	57.7*
O=C(c1cc2c(c(-c3cccc(-c4ccc(F)cc4)c3)n1)[C@H](CCO)N(C(=O)c1ccc3c(c1)OCO3)C2)N1CCOCC1	/	-8.2	/	-3.4	/	/
CNc1cnc(-c2ccsc2)cn1	/	-1.4	/	-31.5	/	/
